We go through 15 molecules from PubChem BioAssay (NCI).

The panel holds about 83,000 compounds, 20% with a hit somewhere; the sample as a whole holds those more often.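 Growth was measured after 48 h exposure to one concentration of compound in 96-well plates. Values under 10 count as active.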 A number with no mark means an inactive call. Calls of active or inactive are those of the source.

Holding throughout (experiment): NCI-60 one-dose screen, 48 h (100 = growth as untreated, 0 = no growth, -100 = all killed)
Holding throughout (details): 10 µM unless noted

For assay [1], the system named is T-47D breast.
Assay [2] concerns BT-549 breast.
Assay [3] deals with MDA-MB-435 melanoma.
Assay [4] relates to SW-620 colon.
In assay [5] the test system is MCF7 breast.
The test system of assay [6] is HCT-116 colon.
The test system of assay [7] is HCC-2998 colon.
Assay [8] concerns KM12 colon.

As to `Cc1cc(=O)[nH]c(O)c1C#N`, the growth was 105% in assay [1]; 113% in assay [2]; 105% in assay [3]; 96.6% in assay [4]; 99.9% in assay [5]; 104% in assay [6]. In addition, the growth in assay [7] was 114%; in assay [8] it was 102%.

Regarding `O=C(NNc1nc2cc(F)cc(F)c2n2cccc12)c1cccnn1`, the growth is 9.21% (active) in assay [1]; 31.5% in assay [2]; 24% in assay [3]; 22.1% in assay [4]; 10.4% in assay [5]; 22.4% in assay [6]. For the same molecule, the growth in assay [7] was 65.6%; in assay [8], 24.2%.

In the case of `Cc1[nH]c(C(=O)Nc2ccccc2OCc2cccc(C(=O)NCCN)c2)cc1Cl`, the growth was 87.1% in assay [1]; 104% in assay [2]; 20.6% in assay [3]; 32.4% in assay [4]; 11.3% in assay [5]; 38.2% in assay [6]. The growth in assay [7] was 109%; in assay [8] it was 86.4%.

Regarding `CCCCc1nc2c(N)nc3ccccc3c2n1Cc1ccc(OC)cc1`, the growth in assay [1] is 65.3%; in assay [2], 72%; in assay [3] it was 84%; in assay [4], 68.6%; in assay [5] it was 59.7%; in assay [6], 32.5%. The growth in assay [7] was 85.5%; in assay [8], 83.1%.

With `CC(=C(c1ccc(OCCN2CCCC2)cc1)c1ccc(OCCN2CCCC2)cc1)c1ccc(Cl)cc1`, the growth in assay [1] is -64.7% (active); in assay [2], 55.8%; in assay [3], -89.7% (active); in assay [4], -73.3% (active); in assay [5] it was -75% (active); in assay [6], -93.6% (active). Besides, the results for the growth in assay [7] and in assay [8] were -57.1% (active) and -22.9% (active), respectively.

In the case of `CN1CCN(Cc2ccc(NC(=O)c3cncc(C#Cc4cnc5ccc(O[C@@H]6CCOC6)nn45)c3)cc2C(F)(F)F)CC1`, the growth in assay [1] is -29.2% (active); in assay [2] it was -81.9% (active); in assay [3] it was -97.6% (active); in assay [4] it was -28% (active); in assay [5], -68.1% (active); in assay [6], -73.1% (active). Besides, the growth in assay [7] was -85% (active); in assay [8], -82.4% (active).

On to `COc1cccc2c1C=CC1(O2)Oc2cccc(OC)c2C=C1C` (stereo not given), for which the growth in assay [1] is 45.7%; in assay [2] it was 25.1%; in assay [3] it was -10.1% (active); in assay [4], 30%; in assay [5], 13.1%; in assay [6], 14%. In addition, the growth in assay [7] is 15.8%; in assay [8], 20.5%.

Regarding `COc1ccc(NC(=O)CCCCCCNC(=O)C(O)(O)C(F)(F)F)cc1`, the growth in assay [1] was 18.7%; in assay [2], 76.4%; in assay [3], 38.8%; in assay [4] it was 10.2%; in assay [5] it was 38.4%; in assay [6], 7.44% (active). Moreover, the growth in assay [7] was 55.9%; in assay [8], 41.6%.

As to `CCc1cc(OC(=O)N2CCC(N3CCCCC3)CC2)ccc1Nc1cc(-c2ccc(-n3cccn3)cc2)[nH]n1`, the growth in assay [1] is 97.2%; in assay [2], 87.6%; in assay [3] it was 37.3%; in assay [4], -38.3% (active); in assay [5] it was 6.81% (active); in assay [6] it was -64.1% (active). Moreover, the growth in assay [7] is 83.8%; in assay [8] it was 70.1%.

Consider `COc1ccc(C2C(C#N)=C(/N=C/c3ccc(Cl)cc3)Oc3c2sc2c(C)cccc32)cc1` (stereo not given), for which the growth in assay [1] is 17.9%; in assay [2], 49.5%; in assay [3], -23.5% (active); in assay [4], 31.2%; in assay [5], 21.5%; in assay [6] it was 13.4%. Moreover, the growth was 16.7% in assay [7] and 23.1% in assay [8].

As for `COc1cc2oc(-c3cccc(NC(=O)c4cccc([N+](=O)[O-])c4)c3)cc(=O)c2c(OC)c1OC`, the growth in assay [1] is 54.3%; in assay [2], 59.8%; in assay [3] it was 53.3%; in assay [4], 70.9%; in assay [5], 42.9%; in assay [6] it was 33.5%. The growth was 93.6% in assay [7] and 76.4% in assay [8].

Consider `NC(=S)n1c(=O)n(-c2cccc(C(F)(F)F)c2)c(=O)c2cc(-c3ccc(F)cc3F)ccc21`, for which the growth in assay [1] was -12.9% (active); in assay [2] it was -7.8% (active); in assay [3] it was 2.32% (active); in assay [4], 15%; in assay [5] it was 1.71% (active); in assay [6], 3.05% (active). In addition, the growth in assay [7] was 20.1%; in assay [8], 6.48% (active).

Turning to `COc1ccc2c(c1)c(-c1nnc(N)nc1-c1c[nH]c3ccc(F)cc13)cn2C`, the growth is 46.5% in assay [1]; 53.5% in assay [2]; 3.37% (active) in assay [3]; 25.7% in assay [4]; 18.9% in assay [5]; 21.4% in assay [6]. The growth is 74.6% in assay [7] and 22.9% in assay [8].

Turning to `CC1(C)C=Cc2cc(/C(N)=N/C(N)=N/c3nc4ccccc4s3)ccc2O1`, the growth in assay [1] was 77.6%; in assay [2], 86.1%; in assay [3] it was 99.3%; in assay [4], 102%; in assay [5] it was 67.2%; in assay [6] it was 59.2%. Also, the growth in assay [7] was 109%; in assay [8], 61.5%.

As to `CC(=O)OC[C@]12CC[C@@H](C(=O)/C=C/c3cccnc3)[C@@H]1[C@H]1CC[C@@H]3[C@@]4(C)CC[C@H](OC(C)=O)C(C)(C)[C@@H]4CC[C@@]3(C)[C@]1(C)CC2`, the growth in assay [1] was -16.7% (active); in assay [2], -12.6% (active); in assay [3], -1.17% (active); in assay [4] it was 7.96% (active); in assay [5], -26.8% (active); in assay [6], -61.2% (active). Further, the growth in assay [7] was -63.2% (active); in assay [8] it was 18.5%.
